Consider 56 sequences from PMC5515408, “Sequence-specific DNA binding by MYC/MAX to low-affinity non-E-box motifs”.

In all, about 5,000 sequences were measured (“log2 normalized fluorescence”: median about 0.089, highest 2% from about 0.81 on). Many of the other results were omitted from the sample, so the highest values are more common in it than they were.

MYC (p64);MAX (p21), in MYC:MAX, sequence (P01106 16-454, chain 1 of 2): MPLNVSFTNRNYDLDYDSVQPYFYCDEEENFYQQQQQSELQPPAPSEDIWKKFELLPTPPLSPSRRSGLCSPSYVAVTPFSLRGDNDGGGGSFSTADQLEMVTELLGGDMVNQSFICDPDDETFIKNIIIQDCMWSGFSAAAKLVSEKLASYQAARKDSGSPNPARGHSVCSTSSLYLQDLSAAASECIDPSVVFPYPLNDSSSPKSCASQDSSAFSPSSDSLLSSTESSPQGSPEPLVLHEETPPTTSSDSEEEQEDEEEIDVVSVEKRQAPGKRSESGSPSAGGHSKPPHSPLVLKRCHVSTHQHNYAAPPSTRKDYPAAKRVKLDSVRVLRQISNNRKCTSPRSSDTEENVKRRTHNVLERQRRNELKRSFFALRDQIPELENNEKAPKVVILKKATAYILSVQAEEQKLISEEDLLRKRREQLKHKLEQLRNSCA
MYC (p64);MAX (p21), in MYC:MAX, sequence (P61244 other isoform, or with tags, fused parts or gaps |, chain 2 of 2): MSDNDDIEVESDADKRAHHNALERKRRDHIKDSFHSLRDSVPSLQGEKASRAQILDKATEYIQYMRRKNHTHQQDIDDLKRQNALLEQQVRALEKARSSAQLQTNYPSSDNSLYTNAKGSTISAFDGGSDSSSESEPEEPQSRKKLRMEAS

In the test the target is MYC (p64);MAX (p21), in MYC:MAX (human;human, UniProt P01106-1;P61244-2 1-439;1-151, |). Description: protein-binding microarray (anti-MAX antibody); PBM: 15 mM Tris-HCl pH 7.5, 100 mM KCl, 0.075% NP40, 7.5 mM beta-mercaptoethanol, 375 ng/ul BSA, 8 ng/ul poly(dA-dT):(dA-dT), 550 ng complex, 60 min, room tempe; high values mean tight binding. To be noted: protein: recombinant;recombinant; tags: 6xHis;6xHis; copies: 1;1; label: 3' end of printed strand (linker) attached to glass slide; dsDNA, one strand shown. In a few lines:
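Recombinant His-tagged human MYC:MAX or MAX:MAX dimers (550 ng, expressed in E. coli) were incubated for 60 min at room temperature in Tris-KCl buffer, pH 7.5, with NP40, BSA and poly(dA-dT) competitor. The custom Agilent glass array held ~5000 unique 12-nt sequences, each spotted in triplicate and made double-stranded by primer extension. Bound protein was detected with anti-MAX and secondary antibodies and scanned at 543 nm. Binding is reported as log2 normalized fluorescence.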
Consider “CCGGCTGGCACCTGGCATTAATAGCTAAGATTACTATATCGACG”, for which the binding signal was 0.319 log2 normalized fluorescence.

For “CCGGCTGACCTGTTGTATTAATAGCTAAGATTACTATATCGACG”, the binding signal was 0.216 log2 normalized fluorescence.

“CCGGCTGAGAACACGTATTAATAGCTAAGATTACTATATCGACG”: the binding signal is 0.318 log2 normalized fluorescence.

“CCGGCGGGCACGTGGTATTAATAGCTAAGATTACTATATCGACG”: the binding signal was 0.738 log2 normalized fluorescence.

As to “CCGGCTGAATGTTGGTATTAATAGCTAAGATTACTATATCGACG”, the binding signal is 0.176 log2 normalized fluorescence.

For “CCGGCTCTTACGTGGTATTAATAGCTAAGATTACTATATCGACG”, the binding signal is 0.358 log2 normalized fluorescence.

Take “CCGGCAAGTTTAAGCCGTTAATAGCTAAGATTACTATATCGACG”: the binding signal was 0.00903 log2 normalized fluorescence.

Take “CCGGCTGAGGCAAGGTATTAATAGCTAAGATTACTATATCGACG”: the binding signal was 0.281 log2 normalized fluorescence.

With “CCGGCAACCACGTGGTATTAATAGCTAAGATTACTATATCGACG”, the binding signal is 0.742 log2 normalized fluorescence.

Turning to “CCGGCTGACACGTGCTGTTAATAGCTAAGATTACTATATCGACG”, the binding signal was 0.743 log2 normalized fluorescence.

Consider “CCGGCTGACACGATATATTAATAGCTAAGATTACTATATCGACG”, for which the binding signal was 0.408 log2 normalized fluorescence.

As for “CCGGCTGAAGGACTGTATTAATAGCTAAGATTACTATATCGACG”, the binding signal was 0.0114 log2 normalized fluorescence.

Regarding “CCGGCTGGCACGTGGTATTAATAGCTAAGATTACTATATCGACG”, the binding signal was 0.809 log2 normalized fluorescence.

As for “CCGGCTAAGACGTGGTATTAATAGCTAAGATTACTATATCGACG”, the binding signal is 0.411 log2 normalized fluorescence.

On to “CCGGCTCTCACGTGGTCTTAATAGCTAAGATTACTATATCGACG”, for which the binding signal was 0.836 log2 normalized fluorescence.

Turning to “CCGGCGCACACGTGGTATTAATAGCTAAGATTACTATATCGACG”, the binding signal is 0.906 log2 normalized fluorescence.

“CCGGCTGAGGGTCGGTATTAATAGCTAAGATTACTATATCGACG”: the binding signal is 0.137 log2 normalized fluorescence.

As to “CCGGCTGAAAAGAGGTATTAATAGCTAAGATTACTATATCGACG”, the binding signal was -0.00138 log2 normalized fluorescence.

Consider “CCGGCTGCCACGTGGTGTTAATAGCTAAGATTACTATATCGACG”, for which the binding signal is 0.763 log2 normalized fluorescence.

Turning to “CCGGCTGAGCGATAGTATTAATAGCTAAGATTACTATATCGACG”, the binding signal is -0.0333 log2 normalized fluorescence.

As to “CCGGCTGAACGAAAGTATTAATAGCTAAGATTACTATATCGACG”, the binding signal is 0.0903 log2 normalized fluorescence.

“CCGGCGGACACGTCGTATTAATAGCTAAGATTACTATATCGACG”: the binding signal is 0.287 log2 normalized fluorescence.

For the sequence “CCGGCTGGCACCCGGTATTAATAGCTAAGATTACTATATCGACG”, the binding signal was 0.242 log2 normalized fluorescence.

“CCGGCTGACACGTGCGCTTAATAGCTAAGATTACTATATCGACG”: the binding signal was 0.633 log2 normalized fluorescence.

As to “CCGGCCGACATGTGGTATTAATAGCTAAGATTACTATATCGACG”, the binding signal is 0.663 log2 normalized fluorescence.

Turning to “CCGGCCTCCACGTGGTATTAATAGCTAAGATTACTATATCGACG”, the binding signal was 0.737 log2 normalized fluorescence.

With “CCGGCTGAGCAGCGGTATTAATAGCTAAGATTACTATATCGACG”, the binding signal is 0.0954 log2 normalized fluorescence.

Turning to “CCGGCTGGCACGAGGTTTTAATAGCTAAGATTACTATATCGACG”, the binding signal is 0.697 log2 normalized fluorescence.

Regarding “CCGGCTCACATGTGGTATTAATAGCTAAGATTACTATATCGACG”, the binding signal is 0.918 log2 normalized fluorescence.

As to “CCGGCTGACAGTTGGTATTAATAGCTAAGATTACTATATCGACG”, the binding signal is 0.112 log2 normalized fluorescence.

Consider “CCGGCGGACCCGTGGTATTAATAGCTAAGATTACTATATCGACG”, for which the binding signal is 0.439 log2 normalized fluorescence.

Take “CCGGCTGACGTCACGTATTAATAGCTAAGATTACTATATCGACG”: the binding signal was 0.246 log2 normalized fluorescence.

As for “CCGGCTGCCACGTGTTATTAATAGCTAAGATTACTATATCGACG”, the binding signal is 0.969 log2 normalized fluorescence.

Turning to “CCGGCTGAACGTGAGTATTAATAGCTAAGATTACTATATCGACG”, the binding signal is 0.437 log2 normalized fluorescence.

In the case of “CCGGCTCACACGTGGGCTTAATAGCTAAGATTACTATATCGACG”, the binding signal is 0.832 log2 normalized fluorescence.

With “CCGGCTTACACGTGTTATTAATAGCTAAGATTACTATATCGACG”, the binding signal was 1.05 log2 normalized fluorescence.

On to “CCGGCTCACACGTCGTATTAATAGCTAAGATTACTATATCGACG”, for which the binding signal was 0.506 log2 normalized fluorescence.

With “CCGGCTCACACGAGGTTTTAATAGCTAAGATTACTATATCGACG”, the binding signal is 0.866 log2 normalized fluorescence.

With “CCGGCTGACAGTCGGTATTAATAGCTAAGATTACTATATCGACG”, the binding signal was 0.0326 log2 normalized fluorescence.

Regarding “CCGGCCGCGACGTGGTATTAATAGCTAAGATTACTATATCGACG”, the binding signal was 0.471 log2 normalized fluorescence.

Turning to “CCGGCTGGTACGTGGTCTTAATAGCTAAGATTACTATATCGACG”, the binding signal is 0.364 log2 normalized fluorescence.

For the sequence “CCGGCTGACACGTGGGCTTAATAGCTAAGATTACTATATCGACG”, the binding signal is 0.74 log2 normalized fluorescence.

Take “CCGGCTGACACGTGCAATTAATAGCTAAGATTACTATATCGACG”: the binding signal was 0.779 log2 normalized fluorescence.

On to “CCGGCTATCACGTGGGATTAATAGCTAAGATTACTATATCGACG”, for which the binding signal was 0.804 log2 normalized fluorescence.

As to “CCGGCCGACACGTGTTATTAATAGCTAAGATTACTATATCGACG”, the binding signal is 0.999 log2 normalized fluorescence.

“CCGGCTGAAAGAGAGTATTAATAGCTAAGATTACTATATCGACG”: the binding signal is -0.0282 log2 normalized fluorescence.

Consider “CCGGCTGACACGACATATTAATAGCTAAGATTACTATATCGACG”, for which the binding signal was 0.459 log2 normalized fluorescence.

“CCGGCTGACTCGTGCTGTTAATAGCTAAGATTACTATATCGACG”: the binding signal is 0.41 log2 normalized fluorescence.

With “CCGGCATGCACGTGGTATTAATAGCTAAGATTACTATATCGACG”, the binding signal was 0.877 log2 normalized fluorescence.

Regarding “CCGGCTGACGTTGTGTATTAATAGCTAAGATTACTATATCGACG”, the binding signal is 0.16 log2 normalized fluorescence.

Take “CCGGCCGACACGGCGTATTAATAGCTAAGATTACTATATCGACG”: the binding signal was 0.161 log2 normalized fluorescence.

On to “CCGGCTGAGTAGTGGTATTAATAGCTAAGATTACTATATCGACG”, for which the binding signal is 0.0775 log2 normalized fluorescence.

As for “CCGGCTGAATTACCGTATTAATAGCTAAGATTACTATATCGACG”, the binding signal was 0.041 log2 normalized fluorescence.

On to “CCGGCTGACACGTGTTCTTAATAGCTAAGATTACTATATCGACG”, for which the binding signal is 0.738 log2 normalized fluorescence.

As for “CCGGCTGAGACCTGCTATTAATAGCTAAGATTACTATATCGACG”, the binding signal was -0.0388 log2 normalized fluorescence.

For “CCGGCTACTACGTGGTATTAATAGCTAAGATTACTATATCGACG”, the binding signal was 0.34 log2 normalized fluorescence.
